IL1B secr inh: qHTS for Inhibitors of Inflammasome Signaling: IL-1-beta AlphaLISA Primary Screen. THP-1 LPS/ATP IL-1B secretion, AlphaLISA, 16 h; hits give low values. activity change, % at 57.5 µM. 4.7% of 360,000 active. AID 743279, 2014; in the data active means activity change below about -50%; inconclusive means mostly about -30% to -49%
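Secreted IL-1B measured by AlphaLISA bead assay after 16 h compound exposure of THP-1 cells; compounds (final up to 57.5 uM) added 1 h before LPS (250 ng/mL) and ATP (1.25 mM) stimulation; lower signal means less secretion.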
TDP1 inh: qHTS Assay for Inhibitors of Tyrosyl-DNA Phosphodiesterase (TDP1); Tyrosyl-DNA phosphodiesterase 1 (Homo sapiens), Q9NUW8; recombinant TDP1, AlphaScreen DNA substrate cleavage; Potency, µM (titrated, usually from 130 µM), for the others: at the top dose activity change, negative = inhibition, most hits filed as inhibitors; 0.28% of 350,000 active; AID 485290, 2010; further: potency means the concentration at half of the fitted maximal effect; nearly all actives have a fitted effect of over 40% in size
Target sequence (Q9NUW8 whole entry, looked up): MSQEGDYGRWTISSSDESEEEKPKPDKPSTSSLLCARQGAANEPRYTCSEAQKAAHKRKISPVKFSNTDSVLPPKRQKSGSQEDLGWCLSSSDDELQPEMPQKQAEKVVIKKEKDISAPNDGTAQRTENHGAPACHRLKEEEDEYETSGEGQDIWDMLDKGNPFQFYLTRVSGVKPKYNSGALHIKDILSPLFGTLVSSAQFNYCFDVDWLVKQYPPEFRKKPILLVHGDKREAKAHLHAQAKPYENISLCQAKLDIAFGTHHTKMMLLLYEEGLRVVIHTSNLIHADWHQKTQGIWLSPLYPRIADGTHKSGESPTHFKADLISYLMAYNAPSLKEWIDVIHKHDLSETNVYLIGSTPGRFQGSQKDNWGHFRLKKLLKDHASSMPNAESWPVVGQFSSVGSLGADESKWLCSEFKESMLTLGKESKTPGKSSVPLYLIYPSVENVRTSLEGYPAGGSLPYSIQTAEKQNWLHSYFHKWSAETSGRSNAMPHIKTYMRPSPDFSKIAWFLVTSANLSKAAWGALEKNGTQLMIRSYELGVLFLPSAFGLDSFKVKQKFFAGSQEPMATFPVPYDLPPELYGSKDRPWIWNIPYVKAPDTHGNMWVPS
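Recombinant human Tdp1 (E. coli-expressed, 1 nM final) preincubated with compounds 15 min at room temperature, then 5'-biotin/3'-phosphotyrosine-FITC DNA substrate (15 nM final) added for 5 min. AlphaScreen beads (10 ug/ml final) added 10 min; cleavage lowers signal.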
Giardia kill: Small Molecules that selectively kill Giardia lamblia: qHTS; Giardia lamblia trophozoite viability; activity change, % at 7.66 µM, hits read low; 0.15% of 340,000 active; in the data active means activity change below about -80%; inconclusive means between about -30% and that limit;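 further: parasites exposed to compound for two days anaerobically before the ATP read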
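Luminescent ATP signal served as the viability read-out, measured 15-30 min after adding ATP detection reagent to trophozoites that had been incubated with compounds for 48 hrs at 37 deg C anaerobically at 100 cells/well.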
DT40 TDP1 CPT: qHTS for Inhibitors of human tyrosyl-DNA phosphodiesterase 1 (TDP1): qHTS in cells in presence of CPT | chicken DT40 Tdp1-/-;hTDP1 cells + 20 nM CPT, ATP luminescence, 48 h | Potency, µM (doses to about 46.2 µM), without a hit: top-dose activity change, negative = growth inhibition, hits mostly inhibitors | 12% of 420,000 active | AID 686979, 2013; further: potency means the concentration at half of the fitted maximal effect; nearly all actives have a fitted effect of over 55% in size
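Chicken DT40 Tdp1-/- cells complemented with human TDP1, 400 cells/well, exposed to compounds plus 20 nM camptothecin for at least 48 h at 37 C; viability read as ATP content by CellTiter-Glo luminescence.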
TDP1 cell noCPT: qHTS for Inhibitors of human tyrosyl-DNA phosphodiesterase 1 (TDP1): qHTS in cells in absence of CPT | DT40 Tdp1-/- hTDP1 cells, no CPT, ATP luminescence, 48 h | Potency, µM (highest dose often 46.2 µM), for the others: at the top dose activity change, negative = growth inhibition, actives largely listed as inhibitors | 15% of 420,000 active; further: potency means the concentration at half of the fitted maximal effect; nearly all actives have a fitted effect of over 55% in size
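DT40 Tdp1-/-;hTDP1 cells, no CPT (DMSO vehicle only), 400 cells/well; compounds pin-transferred; ≥48 hr, 37 °C; CellTiter-Glo 30 min RT dark, luminescence read.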
ELG1 repair inh: qHTS screen for small molecules that inhibit ELG1-dependent DNA repair in human embryonic kidney (HEK293T) cells expressing luciferase-tagged ELG1 | HEK293T ELG1-luciferase reporter, luminescence, 16 h; DNA damage induced by 5-fluorouridine | Potency, µM (series often up to 46.1 µM), without a hit: at the top dose activity change, negative = inhibition, most hits filed as inhibitors | 2.3% of 330,000 active; further: potency means the concentration at half of the fitted maximal effect; nearly all actives have a fitted effect of over 55% in size
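Reporter activity after DNA damage by 5-fluorouridine is monitored. Compound-treated cells incubate 16 hr at 37 °C, then ONE-Glo is added for 30 min before luminescence reading.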
* hit, by the source's call; ? = inconclusive; nt = not tested or not shown; [ ] = dose if it differs, or a comment. Hits are enriched below; roughly 19% of the tested compounds scored in any of these assays. Unless noted, the call rests on the fitted dose curve; in most records, active means well fitted curve in the direction sought with a large enough effect; inconclusive means small, poorly fitted or top-dose-only effect, or another doubt; inactive means no such curve, though single readings can be large; an effect the other way counts as inactive or inconclusive. On the % scale 0 is the no-effect control and ±100 the full control effect.

SMILES | IL1B secr inh | TDP1 inh | Giardia kill | DT40 TDP1 CPT | TDP1 cell noCPT | ELG1 repair inh
Oc1c(C(c2ccccc2F)N2CCCCC2)sc2nc(-c3ccco3)nn12 (stereo not drawn) | nt | 0% | nt | 8% | 2% | nt
COc1ccc(OC)c(NC(=O)CSCc2cnn(-c3ccccc3)c2-n2cccc2)c1 | -11 | 10% | 0 | ? | 16µM* | -15%
Cc1cc(=O)oc2c(C)c(OC(C)C(=O)Nc3ccc(N4CCC(C)CC4)cc3)ccc12 (stereo not drawn) | 17 | 9% | 12 | -29% | -24% | -2%
Cc1ccc(/C=C(\C#N)C(=O)Nc2cccc(Cl)c2)o1 | nt | -4%[12.3 µM] | nt | 1.3µM* | -14% | nt
COc1ccccc1-c1oc2ccccc2c1C#CC1(N)CCCCC1 | ? | 0% | 7 | 16µM* | 15µM* | ?
CCCN1CCC(=O)N(C(CSc2ccc(OC)cc2)c2ccccc2)CC1 (stereo not drawn) | nt | 9% | 18 | nt | nt | nt
COc1ccc(NC(=O)CN2CCCCC2)c([N+](=O)[O-])c1 | ? | 4% | 1 | 13µM* | 13µM* | ?
COc1cccc(NS(=O)(=O)c2ccc(-c3cc(C)no3)s2)c1 | nt | 7% | nt | ? | 23µM* | nt
COc1cc(OC)c2c(-c3ccccc3)cc(=O)oc2c1C(CCN1CCN(c2ccccc2)CC1)c1ccc(N(C)C)cc1 (stereo not drawn) | -6 | 24% | -25 | 15µM* | 23µM* | -2%
CCc1ccc(NC(=O)CC2C(=O)N(c3ccc(Cl)cc3)C(=O)N2Cc2ccco2)cc1 (stereo not drawn) | nt | 6% | nt | 21µM* | ? | nt
c1ccc(-c2nnc(N3CCOCC3)nc2-c2ccccc2)cc1 | -9 | 6% | -6 | 16µM* | ? | -9%
COc1ccc(NC(=S)Nc2ccccc2C(F)(F)F)cc1 | 14 | 5% | -8 | 1% | -27% | 5%
COc1ccc(C(=O)OCC(=O)Nc2c(C)n(C)n(-c3ccccc3)c2=O)cc1 | 15 | -1% | 5 | 3% | 10% | 0%
CC1(C(=O)Nc2ccc(F)c(Cl)c2)Cc2c(-c3cccc(C(F)(F)F)c3)ccnc2O1 (stereo not drawn) | -21 | nt | nt | ? | ? | nt
CCOC(=O)Nc1ccc2c(c1)N(C(=O)CCN(C)C)c1ccccc1S2 | ? | 4% | 0 | -11% | -19% | -3%
CN(CCc1ccccc1)C(=O)c1ccc(NC(=O)Cc2cccc(NC(=O)C3CCN(C(=O)CCc4ccccc4)CC3)c2)cc1 | 20 | nt | -3 | ? | ? | nt
O=C(CNS(=O)(=O)c1ccccc1)OCC(=O)c1ccc(Br)cc1 | -4 | 0% | -8 | 2% | -5% | 14%
Cc1cccc(N(C)S(=O)(=O)c2nnc(NC(=O)c3cccs3)s2)c1 | nt | 6% | nt | -6% | ? | nt
CSc1ccc(CNc2ncc(-c3ccccc3)n2C)cc1 | nt | 5% | nt | ? | 18µM* | nt
CCCCOC(=O)C1=C(C)NC(=O)NC1c1ccc([N+](=O)[O-])s1 (stereo not drawn) | 0 | -3% | 8 | ? | ? | -13%
CCC1CN(C(=O)N2CCC(C(=O)NCc3cccs3)CC2)c2ccccc2O1 (stereo not drawn) | nt | -3% | nt | 21µM* | 21µM* | nt
N/C(=N/O)c1ccccc1N1CCC(Cc2ccccc2)CC1 | 35 | 2% | 12 | ? | 15µM* | 15µM*
COc1cccc(CNC(=O)C(=O)NCC(c2ccc3c(c2)OCO3)N2CCOCC2)c1 (stereo not drawn) | nt | 7% | nt | 0% | -29% | nt
O=C1OC(CN2CCOCC2)CN1/N=C/c1ccc([N+](=O)[O-])o1 (stereo not drawn) | nt | nt | nt | -25%[21.1 µM] | -25%[21.1 µM] | nt
CCN(CC)c1ccc(/C=N/NC(=O)C(O)c2ccccc2)cc1 (stereo not drawn) | -16 | 4% | -17 | -6% | -13% | -7%
SMILES | IL1B secr inh | TDP1 inh | Giardia kill | DT40 TDP1 CPT | TDP1 cell noCPT | ELG1 repair inh
CC1=C/C(=N\NC(=S)NCc2ccccc2)CC1 | 11 | 0% | 1 | 1.5µM* | 1.3µM* | -9%
CCN(CC(=O)Nc1ccc(NC(C)=O)cc1)C(=O)CN1C(=O)C2CCCCC2C1=O (stereo not drawn) | 27 | 0% | 18 | 6% | 15% | 5%
O=C(O)c1ccccc1C(=O)c1ccc2oc(=O)[nH]c2c1 | 6 | nt | 7 | 4% | -4% | nt
COc1ccc(-c2[nH]ncc2-c2ccc(Cl)cc2)c(O)c1 | -1 | 9% | 3 | -24% | ? | nt
COc1ccccc1NC(=O)C1=C(C)NC2=C(C(=O)CC(c3ccc(OC)c(OC)c3)C2)C1c1coc2ccccc2c1=O (stereo not drawn) | -24 | 5% | 4 | ? | ? | 10µM*
O=C(NNC(=O)c1ccccc1F)c1cccc(S(=O)(=O)N2CCc3ccccc32)c1 | 39 | 0% | -11 | 18µM* | 10µM* | -22%
CC(C)C1CC(CCNCc2ccc(N(C)C)cc2)(c2ccccc2)CCO1 (stereo not drawn) | -100* | 6% | -20 | 7.3µM* | 7.3µM* | -15%
CCOC(=O)C1=C[C@@H](C(C)(C)C)N(S(=O)(=O)c2ccc(C)cc2)[C@H]1c1ccc(OC)cc1 | -9 | nt | nt | ? | 21µM* | nt
COc1ccc(-c2sc3cc4c(cc3c2C#CC2(O)CCCCC2)OCO4)cc1 | -9 | -6% | -15 | 18µM* | 21µM* | -1%
O=C(N/N=C/c1ccc(Cl)cc1)c1ccc2c(c1)OCO2 | -6 | nt | 8 | ? | 13µM* | ?
Cc1ccc(S(C)(=O)=N/C=C2\C(=O)c3sccc3N(C)S2(=O)=O)cc1 (stereo not drawn) | 39 | -2% | 6 | 0% | -17% | ?
Cc1ccc(S(=O)(=O)N(c2nc(N(C)C)nc(N(C)C)n2)n2cnnc2)cc1 | -1 | 7% | -27 | -30% | -18% | -1%
CCSC(=S)c1c(C)[nH]n(-c2ccccc2)c1=O | -22 | 0% | -2 | 15µM* | 13µM* | ?
COc1cccc(Oc2cn[nH]c2-c2ccc(OC)cc2O)c1 | -18 | 4% | 10 | ? | ? | ?
Cc1nc2ccn(Cc3ccco3)c(=O)c2cc1C(=O)NCc1ccc(F)cc1 | nt | 2% | nt | -11% | -23% | nt
COc1cc(-c2cnc3c(NC=O)cc(-c4ccccc4Cl)cn23)cc(OC)c1OC | 126 | nt | nt | 0.82µM* | 1µM* | nt
